Screening results as filed in PubChem.
Only some compounds are listed: those with a hit (about 3.6% of all), similar ones and a draw of the others.
TROY NFkB inh = TROY signaling inhibition; Q293 LMP1-TROYcd NF-kB luciferase reporter, 4 h; 360,000 tested, 0.98% active; inhibition, % at 10 µM;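 active = compounds whose plate-normalised and pattern-corrected inhibition of the luciferase reporter signal at the single screening dose is 50% or more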
TWEAK-Fn14 inh = TWEAK-Fn14 signaling inhibition; 360,000 tested, 2% active; TWEAK-stimulated Fn14 reporter cells, luciferase luminescence, 8 h; AID 1159606; inhibition, % at 10 µM; in the data active = inhibition above about 50%
EBV LMP1 NFkB = reduces LMP1-driven NF-kappaB luciferase signal; LMP1-induced NF-kappaB luciferase reporter cells, luminescence; inhibition, % at 12.5 µM; 350,000 tested, 0.69% active; AID 504558; in the data active = inhibition above about 41%
HSF1 activator = increases HSF-1 driven luciferase reporter signal; NIH3T3-HGL HSF-1 luciferase reporter, MG132, 8 h; 100% = twice DMSO control signal; activation, % at 9 µM; 300,000 tested, 1.7% active;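 active = mean replicate activation of at least 50% with a set share of replicates each reaching 50%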
LGR2 inh = blocks bursicon-induced cAMP signaling via Drosophila LGR2; HEK293 LGR2, CRE-luciferase, bursicon-stimulated, 4 h; inhibition, % at 9.99 µM; 380,000 tested, 0.35% active;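 active = drop in luminescence signal, shown as inhibition above about 50% in the replicate tests, limit read from the data, passing the limit was not always enough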;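 note: agonist challenge used bursicon conditioned medium at about half maximal strength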
HSF1 inh = HSF1 inhibition | AID 2098 | NIH3T3-HGL HSE-luciferase, MG132-induced, luminescence 8 h; active compounds read low | 300,000 tested, 0.77% active | activity change, negative = inhibition, % at 7.5 µM (by protocol);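 active = more than half of replicate wells show activity change below -50%, luminescence cut by over half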;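 note: luciferase reports HSF-1 transcriptional activity via heat shock element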
Each line names hits and unclear results; the compound was inactive in the other large screens.

CCc1ccc(-c2csc(NC(=O)C3=NN(c4ccccc4)C(=O)CC3)n2)cc1	TROY NFkB inh 51, TWEAK-Fn14 inh 74
COc1ccccc1S(=O)(=O)N[C@@H]1C=C[C@@H](CC(=O)N2CCN(C)CC2)O[C@H]1CO	none (no result: TROY NFkB inh, TWEAK-Fn14 inh, EBV LMP1 NFkB, HSF1 activator, HSF1 inh)
C[C@H]1CN([C@@H](C)CO)C(=O)Cc2cc(NC(=O)C3CCCCC3)ccc2O[C@@H]1CN(C)S(=O)(=O)c1cn(C)cn1	none (no result: TROY NFkB inh, TWEAK-Fn14 inh, EBV LMP1 NFkB, HSF1 activator, HSF1 inh)
COc1ccc2c3c([nH]c2c1)[C@@H](CO)N(C)CC31CCN(S(=O)(=O)c2cccc(F)c2)CC1	none (no result: TROY NFkB inh, TWEAK-Fn14 inh, EBV LMP1 NFkB, HSF1 activator, HSF1 inh)
CC(C)c1noc2ncc(C(=O)c3cc(Cl)cc(Cl)c3O)cc12	TROY NFkB inh 62.5 (no result: LGR2 inh)
CC(NC(=O)/C=C/c1ccco1)c1nc2ccccc2n1Cc1cccc(Cl)c1 (stereo unspecified)	HSF1 activator 70
Cc1nc2c(C(=O)NCCC(C)C)c[nH]n2c(=O)c1Cl	none
O=C(Nc1ccc(-c2nc3ccccc3o2)cc1)C1CCCO1 (stereo unspecified)	none (no result: LGR2 inh)
COc1ccc(C(=O)/C=C/c2ccc(O)cc2)cc1	none
Cc1cc(C(=O)Nc2cccc(C(=O)O)c2)c(C)o1	none (no result: LGR2 inh)
C[C@H](CO)N1C[C@H](C)[C@H](CN(C)C(=O)Nc2ccc3c(c2)OCO3)Oc2ccc(NC(=O)C3CCCCC3)cc2CC1=O	none (no result: TROY NFkB inh, TWEAK-Fn14 inh, EBV LMP1 NFkB, HSF1 activator, HSF1 inh)
O=C(Cc1cccc2ccccc12)Nc1ccc(-c2cc3ccccc3oc2=O)cc1	TROY NFkB inh 58, EBV LMP1 NFkB 55 (no result: LGR2 inh)
Cc1cc(C)nc(SCC(=O)N2CCc3ccccc32)n1	none
Cn1c(=O)c2c(nc(SCCCC#N)n2Cc2c(F)cccc2Cl)n(C)c1=O	none
O=S(=O)(NCc1cccs1)c1ccc(Br)cc1	none
O=C(NC1CCCCC1)C(c1ccccc1)N(Cc1ccco1)C(=O)c1csnn1 (stereo unspecified)	TWEAK-Fn14 inh 64, HSF1 activator inconclusive
O=C(O)c1cc2cc(F)ccc2[nH]1	EBV LMP1 NFkB 85, HSF1 inh -64
CCN(C[C@H]1N[C@@](Cc2ccccc2)(C(=O)OC)[C@H]2C(=O)N(Cc3ccccc3)C(=O)[C@@H]12)C(=O)Nc1ccc(C)cc1	none (no result: HSF1 activator, HSF1 inh)
CCC(=O)Nc1cccc(-c2cc3ccccc3oc2=O)c1	TROY NFkB inh 63, TWEAK-Fn14 inh 60
CC1=C(C(=O)OCCBr)C(c2cccc3ccccc23)NC(=O)N1 (stereo unspecified)	TWEAK-Fn14 inh 53
CCOC(=O)N1CCN(C(=O)COC(=O)c2cc(Cl)c(O)c(Cl)c2)CC1	TWEAK-Fn14 inh 71.6
O=C(Nc1ccc([N+](=O)[O-])cc1Cl)c1cc(Cl)ccc1O	TROY NFkB inh 61, TWEAK-Fn14 inh 100, EBV LMP1 NFkB 80 (no result: HSF1 activator, HSF1 inh)
COc1ccccc1C(=O)Nc1ccc(N2CCN(S(C)(=O)=O)CC2)cc1	HSF1 activator 78.1 (no result: LGR2 inh)
CC=Cc1ccc2n(c1=O)C[C@H]1[C@H](CO)[C@@H](C(=O)NC3CCC3)N(CCC(F)(F)F)[C@@H]21 (mixture of isomers)	none (no result: TROY NFkB inh, TWEAK-Fn14 inh, EBV LMP1 NFkB, HSF1 activator, HSF1 inh)
CCn1c(COc2ccc(C)cc2)nnc1SCC(=O)Nc1ccc2c(c1)OCCO2	HSF1 inh -71 (no result: LGR2 inh)
CCCNC(=O)Nc1ccc2c(c1)C(=O)N(C)C[C@H](OC)[C@@H](C)CN(CCC(F)(F)F)[C@H](C)CO2	none (no result: TROY NFkB inh, TWEAK-Fn14 inh, EBV LMP1 NFkB, HSF1 activator, HSF1 inh)
Cc1ccc(-c2cc(C(F)F)nc(S(C)(=O)=O)n2)cc1	HSF1 activator 305
Cc1ccc(C2(c3ccccc3)NC(=O)N(CC(=O)NCc3ccccc3)C2=O)cc1C (stereo unspecified)	EBV LMP1 NFkB 70 (no result: HSF1 activator, HSF1 inh)
COc1ccc(CN(C)C[C@H]2OCCCC[C@@H](C)Oc3ccc(NC(=O)c4ccncc4)cc3C(=O)N([C@H](C)CO)C[C@H]2C)cc1	none (no result: TROY NFkB inh, TWEAK-Fn14 inh, EBV LMP1 NFkB, HSF1 activator, HSF1 inh)
CC1=CC(=C(C#N)c2nc3ccccc3s2)C=C(C)N1c1ccc(F)cc1	none
CC(=O)c1cccc(NC(=O)Nc2ccc3c(c2)N(C)C(=O)CS3)c1	TROY NFkB inh 68, TWEAK-Fn14 inh 82
